In all, about 39,000 compounds went through this assay and about 1,500 (3.8%) were called active. For the sample, actives were picked, then their nearest neighbours and some compounds at random.
Each molecule was assayed on HSkMC (human skeletal muscle cells) (assay: cytotoxicity call (relative viability < 0.9)). Settings: 10 µM.
For `C[C@@H]1CCCCO[C@H](CN(C)C(=O)Nc2ccc(F)cc2)[C@@H](C)CN([C@H](C)CO)C(=O)c2cc(NC(=O)Nc3cccc4ccccc34)ccc2O1`, the cytotoxicity call was “inactive”. With `O=C(C[C@@H]1CC=CC[C@H](NC(=O)OCC2c3ccccc3-c3ccccc32)C(=O)OC[C@H](Cc2ccccc2)NC1=O)N[C@@H](CO)Cc1ccccc1` the cytotoxicity call was “inactive”. For `COc1ccc(NC(=O)Nc2ccc3c(c2)C(=O)N([C@@H](C)CO)C[C@H](C)[C@H](CN(C)Cc2ccc(Cl)c(Cl)c2)O3)cc1`, the cytotoxicity call was “active”. `C[C@@H]1CN([C@H](C)CO)C(=O)c2cc(NC(=O)Nc3ccc(C(F)(F)F)cc3)ccc2O[C@@H]1CN(C)C(=O)NC1CCCCC1` was tested, and the cytotoxicity call was “active”. With `COc1cccc(C#Cc2cnc3c(c2)C(=O)N([C@H](C)CO)C[C@@H](C)[C@H](CN(C)C(=O)C2CCOCC2)O3)c1` the cytotoxicity call was “inactive”. `Cc1ccc(S(=O)(=O)Nc2ccc3c(c2)CC(=O)N([C@H](C)CO)C[C@H](C)[C@H](CN(C)Cc2ccc(-c4ccccc4)cc2)O3)cc1` was tested, and the cytotoxicity call was “inactive”. With `Cc1noc(C)c1S(=O)(=O)Nc1ccc2c(c1)C(=O)N([C@H](C)CO)C[C@@H](C)[C@@H](CN(C)Cc1ccc(Cl)c(Cl)c1)OCCCC[C@H](C)O2` the cytotoxicity call was “active”. `C[C@@H]1CN([C@@H](C)CO)C(=O)c2cc(NC(=O)Nc3ccc(F)cc3)ccc2O[C@H]1CN(C)Cc1ccc(-c2ccccc2)cc1` was tested, and the cytotoxicity call was “active”. `C[C@@H]1CCCCO[C@H](CN(C)C(=O)Nc2ccc3c(c2)OCO3)[C@@H](C)CN([C@@H](C)CO)C(=O)c2cc(NS(=O)(=O)c3cccs3)ccc2O1` was tested, and the cytotoxicity call was “inactive”. In the case of `COc1ccc(S(=O)(=O)Nc2ccc3c(c2)C(=O)N([C@@H](C)CO)C[C@H](C)[C@H](CN(C)S(C)(=O)=O)OCCCC[C@@H](C)O3)cc1`, the cytotoxicity call is reported as “inactive”. With `Cc1noc(C)c1S(=O)(=O)N(C)C[C@@H]1OCCCC[C@@H](C)Oc2ccc(NS(C)(=O)=O)cc2C(=O)N([C@@H](C)CO)C[C@@H]1C` the cytotoxicity call was “inactive”. For `C[C@H](CO)N1C[C@H](C)[C@@H](CN(C)Cc2ccc(C(F)(F)F)cc2)Oc2ccc(NC(=O)Nc3ccc(F)cc3)cc2C1=O`, the cytotoxicity call was “active”. For `C[C@H](CO)N1C[C@H](C)[C@H](CN(C)S(C)(=O)=O)Oc2ccc(NC(=O)C3CCCCC3)cc2CC1=O`, the cytotoxicity call was “inactive”. For `C[C@@H]1CN([C@@H](C)CO)C(=O)c2cc(NC(=O)Nc3ccc(C(F)(F)F)cc3)ccc2O[C@@H](C)CCCCO[C@H]1CN(C)Cc1ccc(C(F)(F)F)cc1`, the cytotoxicity call was “inactive”. In the case of `C[C@@H]1CN([C@H](C)CO)C(=O)c2cc(NC(=O)Cc3cn(C)c4ccccc34)ccc2O[C@H]1CN(C)Cc1ccc(Cl)c(Cl)c1`, the cytotoxicity call is reported as “active”. With `C[C@@H]1CCCCO[C@@H](CN(C)C(=O)C2CCCCC2)[C@@H](C)CN([C@@H](C)CO)C(=O)c2cc(NC(=O)Cc3ccccc3)ccc2O1` the cytotoxicity call was “inactive”. `COc1cccc(NC(=O)N(C)C[C@H]2OCc3ccccc3-c3c(n(C)c4ccccc34)C(=O)N([C@@H](C)CO)C[C@H]2C)c1` was tested, and the cytotoxicity call was “inactive”. `O=C(O)c1cc(F)c2nc(N3[C@@H]4CC[C@H]3C[C@@H](OCc3c(-c5ccccc5OC(F)(F)F)noc3C3CC3)C4)sc2c1` was tested, and the cytotoxicity call was “inactive”. `COc1ccc(C(=O)CO)cc1` was tested, and the cytotoxicity call was “inactive”. With `Cc1ccc(S(=O)(=O)Nc2ccc3c(c2)C(=O)N([C@@H](C)CO)C[C@@H](C)[C@@H](CN(C)C(=O)c2ccccc2)OCCCC[C@H](C)O3)cc1` the cytotoxicity call was “inactive”. With `CCCNC(=O)Cc1nnc[nH]1` the cytotoxicity call was “inactive”. For `C[C@@H]1CN([C@@H](C)CO)C(=O)c2cccc(NC(=O)Nc3ccc(C(F)(F)F)cc3)c2O[C@H]1CN(C)C(=O)Nc1cccc2ccccc12`, the cytotoxicity call was “inactive”. For `O=C(O[C@H]1[C@H](O)[C@@H](CO)O[C@H](c2c(O)cc(O)c(C(=O)c3ccc(O)cc3)c2O)[C@H]1OC(=O)c1cc(O)c(O)c(O)c1)c1cc(O)c(O)c(O)c1`, the cytotoxicity call was “inactive”. In the case of `C[C@@H]1CCCCO[C@H](CN(C)Cc2ccccc2)[C@@H](C)CN([C@H](C)CO)C(=O)c2cc(NC(=O)Nc3ccc(C(F)(F)F)cc3)ccc2O1`, the cytotoxicity call is reported as “active”. `C[C@H](CO)N1C[C@H](C)[C@@H](CN(C)Cc2ccc(C(=O)Nc3ccccc3N)cc2)Oc2ccc(NC(=O)Nc3ccc(F)cc3)cc2CC1=O` was tested, and the cytotoxicity call was “inactive”. In the case of `CCCNC(=O)N(C)C[C@@H]1Oc2cc(C#Cc3cccc(F)c3)ccc2S(=O)(=O)N([C@@H](C)CO)C[C@@H]1C`, the cytotoxicity call is reported as “inactive”. `COc1ccc(S(=O)(=O)Nc2ccc3c(c2)C(=O)N([C@H](C)CO)C[C@H](C)[C@@H](CN(C)C(=O)Nc2c(C)noc2C)OCCCC[C@H](C)O3)cc1` was tested, and the cytotoxicity call was “inactive”. With `COc1ccc([Si](C)(C)[C@@H]2[C@@H](CCn3cc(CCO)nn3)O[C@]3(C(=O)N(Cc4ccc(N5C(=O)c6cccc7cccc5c67)cc4)c4ccccc43)[C@H]2C)cc1` the cytotoxicity call was “active”. In the case of `COc1ccc(C[C@@H](N)C(=O)N[C@@H]2[C@@H](O)[C@@H](n3cnc4c(N(C)C)ncnc43)O[C@@H]2CO)cc1`, the cytotoxicity call is reported as “active”. For `COc1ccc(NC(=O)Nc2ccc3c(c2)[C@@H]2C[C@@H](CC(=O)NCc4ccncc4)O[C@H](CO)[C@@H]2O3)cc1`, the cytotoxicity call was “inactive”. In the case of `C[C@@H]1CCCCO[C@@H](CN(C)Cc2ccc(Cl)c(Cl)c2)[C@@H](C)CN([C@H](C)CO)C(=O)c2cc(NC(=O)Nc3ccccc3)ccc2O1`, the cytotoxicity call is reported as “inactive”. `C[C@H]1CCCCO[C@H](CN(C)C(=O)Nc2ccc(F)cc2)[C@@H](C)CN([C@@H](C)CO)C(=O)c2cc(NS(=O)(=O)c3ccc(F)cc3)ccc2O1` was tested, and the cytotoxicity call was “inactive”. `O=C(C[C@@H]1C[C@H]2c3cc(NC(=O)Nc4ccccc4F)ccc3O[C@H]2[C@@H](CO)O1)NCc1ccc(Oc2ccccc2)cc1` was tested, and the cytotoxicity call was “inactive”. `COCC(=O)N1C[C@H](C)[C@@H](OC)CN(C)C(=O)c2cc(NC(=O)Nc3cccc(F)c3)ccc2OC[C@@H]1C` was tested, and the cytotoxicity call was “inactive”. For `CCCCCCCCCCCCCCCC[N+](C)(C)CCN(Cc1ccc(OC)cc1)c1ncccn1`, the cytotoxicity call was “active”. With `CCNC(=S)N1CCC[C@H](C(N)=O)C1` the cytotoxicity call was “inactive”. In the case of `C[C@H](O)C#Cc1ccc2c(c1)O[C@H](CN(C)C(=O)Nc1ccccc1)[C@H](C)CN([C@H](C)CO)S2(=O)=O`, the cytotoxicity call is reported as “inactive”. `C[C@H](CO)N1C[C@H](C)[C@H](CN(C)C(=O)Nc2ccc3c(c2)OCO3)OCc2cn(nn2)CCCC1=O` was tested, and the cytotoxicity call was “inactive”. With `C[C@@H]1CN([C@@H](C)CO)C(=O)c2cc(NS(=O)(=O)c3ccc(Cl)cc3)ccc2O[C@@H](C)CCCCO[C@H]1CN(C)CC1CCCCC1` the cytotoxicity call was “inactive”. In the case of `COc1ccc(S(=O)(=O)Nc2ccc3c(c2)CC(=O)N([C@@H](C)CO)C[C@@H](C)[C@@H](CN(C)Cc2ccc(Oc4ccccc4)cc2)O3)cc1`, the cytotoxicity call is reported as “inactive”. With `COc1ccccc1C#Cc1ccc2c(c1)O[C@H](CN(C)Cc1cccnc1)[C@@H](C)CN([C@H](C)CO)S2(=O)=O` the cytotoxicity call was “inactive”. For `C[C@H]1CCCCO[C@H](CN(C)C(=O)C2CCCCC2)[C@@H](C)CN([C@@H](C)CO)C(=O)c2cc(NS(=O)(=O)c3cccs3)ccc2O1`, the cytotoxicity call was “inactive”. For `C[C@@H]1CN([C@@H](C)CO)C(=O)c2c(c3ccccc3n2C)-c2ccccc2CO[C@@H]1CN(C)Cc1ccc(C(=O)O)cc1`, the cytotoxicity call was “inactive”. With `C[C@@H]1CN([C@H](C)CO)C(=O)c2cc(NC(=O)Nc3ccc4c(c3)OCO4)ccc2O[C@@H](C)CCCCO[C@H]1CN(C)Cc1ccccc1` the cytotoxicity call was “inactive”. In the case of `COc1ccc(NC(=O)Nc2ccc3c(c2)CC(=O)N([C@H](C)CO)C[C@@H](C)[C@@H](CN(C)Cc2ccc(Oc4ccccc4)cc2)O3)cc1`, the cytotoxicity call is reported as “inactive”. With `C[C@@H]1CCCCO[C@@H](CN(C)S(=O)(=O)c2cccs2)[C@@H](C)CN([C@@H](C)CO)C(=O)c2cc(NC(=O)Nc3cccc4ccccc34)ccc2O1` the cytotoxicity call was “inactive”. For `C[C@@H]1CN([C@H](C)CO)C(=O)c2cccc(NC(=O)Nc3ccc(C(F)(F)F)cc3)c2O[C@H]1CN(C)Cc1ccc(C(F)(F)F)cc1`, the cytotoxicity call was “inactive”. With `O=C(C[C@@H]1C=C[C@H](NC(=O)c2ccc3c(c2)OCO3)[C@H](CO)O1)NCc1ccc(Oc2ccccc2)cc1` the cytotoxicity call was “inactive”. `C[C@H](CO)N1C[C@H](C)[C@@H](CN(C)C(=O)c2ccccc2)OCCCC[C@H](C)Oc2ccc(NC(=O)NC3CCCCC3)cc2C1=O` was tested, and the cytotoxicity call was “inactive”. For `CCC[C@@H](O)C#Cc1cnc2c(c1)C(=O)N([C@H](C)CO)C[C@H](C)[C@H](CN(C)Cc1ccc3c(c1)OCO3)O2`, the cytotoxicity call was “inactive”. With `COc1ccc(NC(=O)Nc2cccc3c2O[C@@H](CN(C)Cc2ccc(Cl)c(Cl)c2)[C@H](C)CN([C@@H](C)CO)C3=O)cc1` the cytotoxicity call was “inactive”. In the case of `CCCN(C)C[C@H]1OCCCC[C@@H](C)Oc2ccc(NC(=O)C3CCCCC3)cc2C(=O)N([C@H](C)CO)C[C@@H]1C`, the cytotoxicity call is reported as “inactive”. `CN1CCC(=C2c3ccccc3Sc3ccccc32)CC1.O=C(O)C=CC(=O)O` was tested, and the cytotoxicity call was “inactive”. With `COc1ccc2c3c(n(c2c1)C)[C@H](CO)N(C[C@]13CCN(CC1)C(=O)c1ccccc1F)C(=O)Nc1ccccc1F` the cytotoxicity call was “inactive”. For `C[C@H](CO)N1C[C@H](C)[C@@H](CN(C)C(=O)Nc2ccccc2)OCCCC[C@H](C)Oc2ccc(NC(=O)Nc3ccc(F)cc3)cc2C1=O`, the cytotoxicity call was “inactive”. In the case of `CC1C=CC=CC=CC=CC=CC=CC=CC(OC2OC(C)C(O)C(N)C2O)CC2OC(O)(CC(O)CC(O)C(O)CCC(O)CC(O)CC(=O)OC(C)C(C)C1O)CC(O)C2C(=O)O` (configuration not stated), the cytotoxicity call is reported as “inactive”. With `C[C@@H]1CCCCO[C@@H](CN(C)C(=O)CCC(F)(F)F)[C@H](C)CN([C@@H](C)CO)C(=O)c2cc(NS(=O)(=O)c3ccccc3)ccc2O1` the cytotoxicity call was “inactive”. With `C[C@@H]1CCCCO[C@@H](CN(C)S(=O)(=O)c2ccccc2)[C@H](C)CN([C@@H](C)CO)C(=O)c2cc(NS(C)(=O)=O)ccc2O1` the cytotoxicity call was “inactive”. `COCC(=O)N(C)C[C@H]1Oc2cc(C#Cc3cccnc3)ccc2S(=O)(=O)N([C@H](C)CO)C[C@@H]1C` was tested, and the cytotoxicity call was “inactive”. `CC(C)NC(=O)Nc1ccc2c(c1)C(=O)N([C@@H](C)CO)C[C@@H](C)[C@@H](CN(C)C(=O)Nc1ccc(C(F)(F)F)cc1)OCCCC[C@@H](C)O2` was tested, and the cytotoxicity call was “inactive”. In the case of `C[C@@H]1CN([C@@H](C)CO)C(=O)Cc2cc(NS(=O)(=O)c3ccc(Cl)cc3)ccc2O[C@H]1CN(C)Cc1ccc(Oc2ccccc2)cc1`, the cytotoxicity call is reported as “active”. With `O=C(CCCCn1c(=O)[nH]c2ccccc2c1=O)N1CCN(c2ncccn2)CC1` the cytotoxicity call was “inactive”.
